From PubChem BioAssay (Tox21)
Results filed as inconclusive are left out. Entries that show only a call come without a potency. Values without a mark were called inactive. The source made the active and inactive calls. Calls come from the whole dose curve; as a rule, active = well fitted cell-killing curve with a large enough effect in the repeat runs; inconclusive = weak or mixed curves, or effect the other way; inactive = flat fitted curve, though single readings scatter.

Experiment: qHTS assay to identify small molecule antagonists of the estrogen receptor alpha (ER-alpha) signaling pathway using the BG1 cell line in the presence of 0.1 nM 17-beta-estradiol - cell viability counter screen (AID 1259241); note: nearly all actives have a fitted effect of over 40% in size
Settings: VM7Luc4E2 (BG1) viability, CellTiter-Fluor protease, 22 h, 0.1 nM estradiol agonist added; series mostly up to 92.4 µM
From the text: National Center for Advancing Translational Sciences [NCATS]
NIH Chemical Genomics Center [NCGC]
U.S. Environmental Protection Agency [EPA]
National Institutes of Environmental Health Sciences [NIEHS]
National Toxicology Program [NTP]
U.S. Food and Drug Administration [FDA]
Estrogen receptor (ER), a member of the nuclear hormone receptor plays an important role in development, metabolic homeostasis and reproduction. Two subtypes of ER, ER-alpha and ER-beta, have similar expression patterns with some uniqueness in both types. Endocrine disrupting chemicals (EDCs) and their interactions with steroid hormone receptors like ER causes disruption of normal endocrine function. Therefore, it is important to understand the effect of environmental chemicals in ER signaling pathway. For identifying ER antagonists, VM7Luc4E2 cell line was used to screen against Tox21 compound libraries.
VM7Luc4E2 cell line (provided by Denison MS, University of California) endogenously express full-length ER-alpha and is stably transfected with a plasmid containing four estrogen responsive elements (ERE) upstream of a luciferase reporter gene. The current screening for identification of ER-alpha inhibitors against Tox21 compound libraries used lower concentration (0.1 nM) of 17beta-Estradiol as a stimulator. The cytotoxicity of the Tox21 compound libraries against VM7Luc4E2 cell line was tested by measuring live-cell protease activity using CellTiter-Fluor assay in the same wells.
Tox21 Assay Protocol Summary:
VM7Luc4E2 cells were cultured in phenol red free assay medium containing 10% charcoal stripped FBS for 5 days prior to the assay. The cells were dispensed at 4,000 cells/well in 4 uL of assay medium into white wall/solid-bottom 1536-well plates (Corning Life Sciences, Corning, NY) using a Multidrop Combi (ThermoFisher Scientific, Waltham, MA) dispenser. After the assay plates were incubated at 37C and 5% CO2 for 24 hr, 23 nL of compounds dissolved in DMSO, positive controls or DMSO only was transferred to the assay plates by a Pintool station (Kalypsys, San Diego, CA). The transfer of compounds was followed by the addition of 1 uL of 0.1 nM (final concentration) agonist (17beta-Estradiol)/assay medium using a Flying Reagent Dispenser (FRD, Aurora Discovery, San Diego, CA). The plates were incubated at 37C and 5% CO2 for 22 hr. For cytotoxicity assay, 1 uL of CellTiter-Fluor reagent (Promega Corporation, Madison, WI) was added to each well using the FRD and after 30 min incubation at 37C and 5% CO2, The fluorescence intensity was measured using ViewLux plate reader (PerkinElmer, Shelton, CT).
Potency is the fitted concentration of half-maximal effect.

Row | SMILES | Potency | activity change, negative = cytotoxicity
1 | Cc1cc(N)c2cc(NC(=O)Nc3ccc4nc(C)cc(N)c4c3)ccc2n1 | inactive | –
2 | CCO[Si](CCCCl)(OCC)OCC | inactive | –
3 | CCOC(=O)Cc1cccc2ccccc12 | inactive | –
4 | c1cc(CCCc2ccncc2)ccn1 | inactive | –
5 | CN(C)CCCN1c2ccccc2Sc2ccccc21 | inactive | –
6 | CC[N+](C)(CC)CCOC(=O)C(O)(c1ccccc1)C1CCCCC1 (stereo not given) | inactive | –
7 | CCOC(=O)COC(=O)c1cc(Oc2ccc(C(F)(F)F)cc2Cl)ccc1[N+](=O)[O-] | inactive | –
8 | O=C1c2ccccc2S(=O)(=O)N1CCCCN1CCN(c2ncccn2)CC1 | inactive | –
9 | C[C@H]1C[C@H]2[C@@H]3CCC4=CC(=O)C=C[C@]4(C)[C@@]3(Cl)[C@@H](O)C[C@]2(C)[C@@]1(O)C(=O)CO | inactive | –
10 | CNCCCCOc1ccccc1Cc1ccccc1 | inactive | –
11 | CCOc1ccc(O)cc1 | inactive | –
12 | CC(C)OC(=O)C(C)N(C(=O)c1ccccc1)c1ccc(F)c(Cl)c1 (stereo not given) | inactive | –
13 | Nc1c(CC(=O)O)cccc1C(=O)c1ccc(Br)cc1 | inactive | –
14 | O=[N+]([O-])c1ccc(NCCO)c(OCCO)c1 | 54.5 µM (active) | –
15 | Nc1ccc(N)c2c1C(=O)c1ccccc1C2=O | 12.2 µM (active) | –
16 | CC1OC(=O)C(C)OC1=O (stereo not given) | inactive | –
17 | C=C1C(=C/C=C2\CCC[C@]3(C)[C@@H]([C@H](C)/C=C/[C@@H](O)C4CC4)CC[C@@H]23)C[C@@H](O)C[C@@H]1O | inactive | –
18 | Nc1cccc(S(=O)(=O)c2cccc(N)c2)c1 | inactive | –
19 | CCOc1ccc(N=Nc2ccc(/C=C/c3ccc(N=Nc4ccc(OCC)cc4)cc3S(=O)(=O)O)c(S(=O)(=O)O)c2)cc1 | 24 µM (active) | –
20 | O=C(O)c1nc(Cl)c(Cl)c(Cl)c1Cl | inactive | –

Row | SMILES | Potency | activity change, negative = cytotoxicity
21 | CCN(CC)CCNc1ccc(CNC=O)c2sc3ccc(OC)cc3c(=O)c12 | 4.33 µM (active) | –
22 | CN(C)c1ccc(CCO)cc1 | inactive | –
23 | COC(=O)C1=C(C)NC(COC(N)=O)=C(C(=O)OC(C)C)C1c1cccc(Cl)c1Cl (stereo not given) | inactive | –
24 | CCCCCCCCCCCCCCOS(=O)(=O)O | inactive | –
25 | C/C=C/C(=O)CC | – | 0.659% [at 19 µM]
26 | O=S(c1cc(Cl)cc(Cl)c1O)c1cc(Cl)cc(Cl)c1O | inactive | –
27 | CCCCC(CC)CN1C(=O)C2C3C=CC(C3)C2C1=O (stereo not given) | inactive | –
28 | CCC(CC)Nc1ccc(C)c(C)c1 | inactive | –
29 | CN1CCN(C(c2ccccc2)c2ccccc2)CC1 | inactive | –
30 | COc1ccc(C)cc1[N+](=O)[O-] | inactive | –
31 | CCCCCCCCCCCCCCCCCCOS(=O)(=O)O | inactive | –
32 | O=C(O)C1(C(=O)O)CCC1.[NH2-].[NH2-].[Pt+2] | inactive | –
33 | COS(=O)(=O)C(F)(F)F | inactive | –
34 | OCCN1CCN(CCCN2c3ccccc3C=Cc3ccccc32)CC1 | inactive | –
35 | COCCCN1CCC(NC(=O)c2cc(Cl)c(N)c3c2OCC3)CC1 | inactive | –
36 | Cc1ncc(CO)c(C=O)c1O | inactive | –
37 | CCCCC(CC)COC(=O)CCCCCCCCC(=O)OCC(CC)CCCC (stereo not given) | inactive | –
38 | Cc1cccc(Nc2ccccc2)c1 | inactive | –
39 | CCCCC | inactive | –
40 | CN(C)CCN(Cc1ccc(Cl)cc1)c1ccccn1 | inactive | –
